LANA DNA inh: KSHV C-LANA DNA binding inhibition; MBP-C-LANA/FAM-LBS DNA binding, fluorescence polarization; inhibition, % at 9 µM; 340,000 tested, 0.078% active; AID 504423;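 active = highest replicate inhibition at or above 60% at 9 µM, even if other replicates fall short; inactive = all replicates below 60% inhibition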;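 note: 0% = neutral control wells and 100% = 4 µM acridine orange control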
Keap1-Nrf2 PPI: disrupts human Keap1 binding to Nrf2 peptide. Keap1 Kelch-Nrf2 peptide fluorescence polarization, 1536-well. 340,000 tested, 0.15% active. inhibition, % at 9.4 µM; in the data active = inhibition above about 12%;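 note: human Keap1 Kelch domain with fluorescein labeled Nrf2 9mer peptide probe; 0% = neutral control wells and 100% = peptide positive control; higher means more block of Keap1 binding to Nrf2 peptide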
Cardiac RTF inh: cardiac RTF calcium desensitization; P19429+P45379; IANBD-labeled cardiac RTF, Ca2+ fluorescence; AID 493244; 340,000 tested, 0.12% active; inhibition, % at 7.15 µM;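 active = inhibition above the mean inhibition of all tested compounds plus 3 SD, cut at about 17% in these data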;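 note: assay run at fixed EC70 calcium of 1.6 mM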
RTF Ca sens act: increases calcium sensitivity of human cardiac regulated thin filaments. IANBD-labeled TnC RTF fluorescence at EC20 calcium; 0% EC20 calcium, 100% full calcium. activation, % at 7.2 µM. 340,000 tested, 0.24% active. AID 493008;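 active = activation above the mean over all tested compounds plus 3 SD, cut at about 30% in these data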;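 note: rise in fluorescence read as greater calcium sensitivity of cardiac thin filaments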
E coli Lon inh: inhibits E. coli Lon protease; P0A9M0; purified E. coli Lon protease, fluorescence polarization; inhibition, % at 7.94 µM; 360,000 tested, 0.42% active; in the data active = inhibition above about 13%, passing the limit was not always enough;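 note: 0% = enzyme with probe and DMSO and 100% = no enzyme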
Target sequence (P0A9M0 whole entry, looked up): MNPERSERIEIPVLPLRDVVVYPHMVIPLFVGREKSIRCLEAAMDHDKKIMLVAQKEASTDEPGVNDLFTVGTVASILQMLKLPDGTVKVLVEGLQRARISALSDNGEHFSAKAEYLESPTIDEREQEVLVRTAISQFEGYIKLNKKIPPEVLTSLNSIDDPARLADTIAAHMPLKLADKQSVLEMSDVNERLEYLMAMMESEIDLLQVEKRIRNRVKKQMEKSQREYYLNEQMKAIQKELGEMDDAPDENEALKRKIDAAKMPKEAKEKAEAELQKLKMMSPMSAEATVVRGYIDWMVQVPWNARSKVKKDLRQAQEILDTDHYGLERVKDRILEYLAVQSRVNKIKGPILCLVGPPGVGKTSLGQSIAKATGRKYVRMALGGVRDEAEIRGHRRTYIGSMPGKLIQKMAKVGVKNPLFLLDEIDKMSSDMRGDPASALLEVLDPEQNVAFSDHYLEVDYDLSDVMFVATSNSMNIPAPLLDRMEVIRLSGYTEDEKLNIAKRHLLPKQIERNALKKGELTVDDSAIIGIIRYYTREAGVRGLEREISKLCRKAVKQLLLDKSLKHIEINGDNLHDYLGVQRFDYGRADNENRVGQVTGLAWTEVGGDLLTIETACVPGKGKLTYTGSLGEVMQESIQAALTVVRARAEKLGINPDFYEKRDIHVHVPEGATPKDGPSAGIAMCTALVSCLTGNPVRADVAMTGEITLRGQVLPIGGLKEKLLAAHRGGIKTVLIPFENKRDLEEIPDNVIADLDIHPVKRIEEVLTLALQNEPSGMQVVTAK
Keap1 TSA: binds and thermally shifts human Keap1 Kelch domain; shares compounds with Keap1-Nrf2 PPI; Keap1 Kelch thermal shift, delta Tm; hits give high values; max delta Tm, degrees C; 400 tested, 8% active; in the data active = max delta Tm above about 0.48 degrees C
Sypro dye melt: dye artifact in Keap1 thermal shift counter-screen | Sypro Orange dye-only thermal melt, no protein, delta Tm; top dose 26 µM | 140 tested, under 10 active | shares compounds with Keap1-Nrf2 PPI | delta Tm, degrees C (concentration not given with the values);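 active = at highest dose tested, delta Tm positive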
Numbers without * were called inactive; · = not tested or not shown. In the library only some 0.74% were active in any assay of this set; here they are far more common.

SMILES	LANA DNA inh	Keap1-Nrf2 PPI	Cardiac RTF inh	RTF Ca sens act	E coli Lon inh	Keap1 TSA	others
Cc1cc2oc(=O)cc(-c3cc4ccccc4o3)c2cc1O	-1	-1	-13	-6	4	·
Cc1ccc(NC(=O)CN2C(=O)NC3(CCCCCC3)C2=O)cc1Cl	-1	20*	-13	0	2	-0.03
CC(C)NC(=O)N(C)C[C@H]1Oc2ccc(NS(=O)(=O)c3cn(C)cn3)cc2C(=O)N([C@H](C)CO)C[C@@H]1C	22	29*	0	-5	-3	-0.11
C=CCOC(=O)C1=C[C@H](c2csc3ccccc23)C[C@H](OCc2ccc(CO)cc2)O1	44	17*	-18	-3	-6	-0.19	Sypro dye melt=-27
COc1cc(Cn2c3ccc(NC(=O)CCc4ccc(O)cc4)cc3c(=O)n2C)ccc1F	·	·	·	·	-5	·
CN(CCN1CCOCC1)C(=O)C1CCC(=O)N(Cc2ccc(Cl)cc2)C1 (configuration not stated)	·	·	·	·	-4	·
COCCNC(=O)c1c[nH]c2ccc(S(=O)(=O)Nc3ccc(F)cc3F)cc2c1=O	-1	-2	-2	-5	6	·
CNS(=O)(=O)c1ccc2c3c(cccc13)C(=O)N2C	13	32*	-2	5	2	-0.09
CCCCOCCCNC(=O)C[C@@H]1C[C@@]2(C(=O)OCC)CCC=C2N(Cc2ccc(Cl)cc2Cl)C1=O	·	·	·	·	1	·
O=C1CCn2c1c(O)c1ccccc1c2=O	31	19*	-9	11	37	-0.07	Sypro dye melt=-31
O=C1NC(c2cc(Cl)cc([N+](=O)[O-])c2O)Nc2ccccc21 (configuration not stated)	1	49*	-16	1	1	0.25
C[C@H](CO)N1C[C@H](C)[C@H](CN(C)S(C)(=O)=O)OCc2cnnn2CCCC1=O	·	·	·	·	-10	·
Nc1ccc(O)c2c1C(=O)c1ccccc1C2=O	8	0	-10	1	31	·
O=C(CCCN1C(=O)/C(=C\c2ccco2)SC1=S)Nc1ccc(O)cc1C(=O)O	109*	28*	10	-15	-4	0.33	Sypro dye melt=-28
O=S(=O)(Nc1ncccn1)c1ccc(NC(=S)NCc2cccnc2)cc1	1	17*	10	2	-2	-0.18
O=C(Nc1ccc2c(c1)OCO2)c1csc([C@H]2C[C@H](O)[C@@H](CO)O2)n1	·	·	·	·	5	·
O=C(O)CCNc1ccc(NCCC(=O)O)c2c1C(=O)c1ccccc1C2=O	55	13*	-22	7	26	0.63*	Sypro dye melt=-26
O=C(Nc1cccc2c1CCCC2)c1cc(C2CCCCN2C(=O)CCCc2ccccc2)on1 (configuration not stated)	·	·	·	·	-1	·
NC(=O)C1CCN(C2=C(Cl)C(=O)c3ccccc3C2=O)CC1	-1	14*	0	-3	-6	0.14
NS(=O)(=O)c1ccc(N=Nc2c[nH]c(=O)c(O)c2)cc1	68*	34*	-37	58*	23	0.54*	Sypro dye melt=-26
CN(CC(=O)Nc1cc(C(F)(F)F)ccc1-n1cncn1)Cc1ccccc1N1CCOCC1	19	41*	-6	9	-3	-0.16	Sypro dye melt=-27
C=CCNc1ncnc2c1ncn2[C@H]1CN(Cc2ccc(-c3ccccc3)cc2)C[C@@H](CO)O1	·	·	·	·	-2	·
c1ccc(-n2ncc3c(NCC4CCCO4)ncnc32)cc1 (configuration not stated)	6	12*	-11	2	-7	-0.19
COc1ccc(NC(=O)N(C)C[C@@H]2OCc3cn(nn3)CCCC(=O)N([C@@H](C)CO)C[C@H]2C)cc1	·	·	·	·	2	·
Cc1ccc(Cn2c(=N)c(C(=O)NC3CCCC3)cc3c(=O)n4ccccc4nc32)cc1	-1	16*	-12	-2	-4	-0.15	Sypro dye melt=-27
SMILES	LANA DNA inh	Keap1-Nrf2 PPI	Cardiac RTF inh	RTF Ca sens act	E coli Lon inh	Keap1 TSA	others
O=C1c2cccc3c(N4CCCCC4)ccc(c23)C(=O)N1c1ccccc1O	41	16*	-118	73*	-59	-0.13
O=C(Nc1ccc2c(c1)OCCO2)c1ccccc1F	-1	1	0	5	-9	·
O=C(O)COc1ccc(NC(=O)c2ccc3c(c2)C(=O)N(CC2CCCO2)C3=O)cc1 (configuration not stated)	·	·	·	·	-12	·
CC(C)S(=O)(=O)c1nsc2nc(=O)c(/C=C3\C=Nc4ccccc43)c(N)n12	0	-3	-22	0	-10	·
CCOC(=O)c1ccc(NC(=O)[C@@H](NC(N)=O)C(C)C)cc1	1	4	-2	-1	-4	·
CCOC(=O)N1CC=C2C(C#N)=C(N)C(C#N)(C#N)[C@H](c3ccsc3)[C@H]2C1	6	-11	-12	1	2	·
O=c1[nH][nH]c2c1[C@H](c1ccc(Cl)cc1)O[C@H](C1CC1)C2	·	·	·	·	-1	·
Cc1ccc(Cn2c(=N)c(C(=O)NC3CCCCC3)cc3c(=O)n4ccccc4nc32)cc1	13	-2	-11	-2	-7	·
CC1(C(=O)Nc2cccc3cccnc23)CCN1Cc1cccc2c1OCO2 (configuration not stated)	·	·	·	·	-9	·
Cc1nc(NS(=O)(=O)c2ccccc2)sc1NC(=O)OCCN(C)C	33	27*	-18	2	-5	-0.05
NC(Cc1ccc(Cl)cc1)c1csc(Nc2ccc(C(F)(F)F)cn2)n1 (configuration not stated)	·	·	·	·	-11	·
COc1ccc(Nc2nc3ccccc3nc2-n2nc(C)cc2C)cc1	14	43*	3	-5	-8	-0.16
Cc1ccc(C(O)c2ncc(-c3cccc4ccccc34)[nH]2)c(C)c1 (configuration not stated)	·	·	·	·	-5	·
CCOC(=O)C1C(=O)C=C(c2ccc(C)cc2)CC1c1ccccc1 (configuration not stated)	-1	4	-9	4	4	·
COc1cc(C#Cc2c(C=O)n(C)c3ccccc23)cc(OC)c1	12	30*	-12	3	6	-0.17
Cc1nn(-c2ccccc2Cl)c(Cl)c1/C=N/Nc1nc2ccccc2s1	4	34*	-23	-5	-18	-0.11
NC(=O)c1cc2ccc(O)cc2oc1=NCc1ccccc1	22	16*	-67	60*	-8	-0.14	Sypro dye melt=-26
CCNc1nc(-c2sc(NC(=O)C(C)(C)C)nc2C)c(-n2cc(-c3ccccc3)nn2)s1	·	·	·	·	-8	·
Cc1cc(C)c(C)c(S(=O)(=O)Nc2cccc(S(=O)(=O)Nc3ccccc3C(=O)O)c2)c1C	0	14*	5	-7	0	0.58*
COc1ccc(C(C)C)cc1-c1cccc2nncn12	·	·	·	·	-3	·
O=C(COC(=O)c1ccncc1)Nc1cccc2ccccc12	10	14*	-11	5	9	-0.09
CN1C(=O)[C@H]2[C@@H](c3ccc(C(F)(F)F)cc3)N[C@]3(CCCN(Cc4ccc(C(F)(F)F)cc4)C3=O)[C@H]2C1=O	·	·	·	·	-3	·
O=C(NC1CCCCC1)c1cccc(NC(=O)c2ccccc2Cl)c1	·	·	·	·	-5	·
CCN(CC)c1ccc2cc(S(=O)(=O)c3ccc(Cl)cc3)c(=O)oc2c1	41	33*	-291	253*	-38	0.91	Sypro dye melt=-23
